38 molecules from PubChem BioAssay can be followed below.

Broadly, the remaining activity is the signal under treatment as a percentage of the control signal. As usually defined, the inhibition is the relative decrease from the control value, in per cent.

Where “and” joins values, the source holds several entries; their conditions need not be identical. Identical values can stand only once. Calls of active or inactive are those of the source. Unless noted, no rule for the calls is given here.

The test system of assay [1] is Aerobactin synthetase IucA (Klebsiella pneumoniae hvKP1). The assay can be described thus: IucA enzyme inhibition, primary screen, biochemical, Spectrum library (AID 1346200).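 Also: 100% = wells without compound and 0% = wells lacking enzyme.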 The conditions noted are these: malachite green pyrophosphate, A620, at 8 µM, stronger effect = lower value.
Assay [2] deals with Aerobactin synthetase IucA (Klebsiella pneumoniae, hypervirulent). The assay is described as follows: biochemical IucA inhibition screen of LOPAC library by absorbance (AID 1346212).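 Also: 100% = no compound wells and 0% = no enzyme wells.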 The following applies: IucA enzyme assay, absorbance (OD) readout; stronger effect = lower value;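 tested at 8 µM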.
Assay [3] can be described thus: compounds altering circadian rhythm period length – cell-based, LOPAC library, luminescence reporter (AID 2774).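 Also: values are relative to mean of DMSO wells on each plate.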 The following applies: circadian reporter cells, at 7 µM, actives lie on both sides.
Assay [4] has as its system Hepatitis C virus NS3 helicase. The assay can be described thus: blockers of NS3h binding to ssDNA – biochemical, fluorescence polarization, LOPAC1280 library, primary screen (AID 687035; in the data active = inhibition above about 37%). The conditions noted are these: Purified HCV NS3 helicase, Cy5-dT15 ssDNA binding fluorescence polarization; stronger effect = higher value; concentration not given here.
Assay [5] can be described thus: compounds altering Cy5-DNA-NS3h complex signal – biochemical, LOPAC1280, artefact control for HCV NS3 helicase inhibitor project (AID 687037). The following applies: Cy5-DNA-NS3h complex fluorescence interference counterscreen.
A short description of assay [6]: MELAS cybrid and Rieske KO viability enhancers – cell-based, MELAS cybrids, Rieske KO mouse fibroblasts, CellTiter-Glo, primary screen (AID 1508586;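 active = mean z-score across replicates of 1.96 or higher in either the MELAS or the Rieske mutant cell line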;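 also: z relative to plate mean and SD of compound and empty wells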). The following applies: low glucose. (In general: ATP-based viability assays read luminescence as a measure of living cells.)
The nature of assay [7]: galactose survival enhancers in mitochondrial complex I cybrids – cell-based, galactose medium, ATP luminescence, primary screen (AID 1645843;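 active = z-score of at least 1.8 in each of two replicates, scored against plate mean and spread of sample wells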;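 also: positive z means more ATP and so rescue of galactose-driven cybrid death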). The following applies: complex I mutant cybrid cells, 72 h, stronger effect = higher value.

On to `C[C@](N)(Cc1ccc(O)c(O)c1)C(=O)O`, for which, in assay [1], the activity remaining is 121% (inactive). In addition, in assay [2], the remaining activity was 113% (inactive).

As to `CN1C[C@H](C(=O)N[C@]2(C)O[C@@]3(O)[C@@H]4CCCN4C(=O)[C@H](Cc4ccccc4)N3C2=O)C[C@@H]2c3cccc4[nH]cc(c34)C[C@H]21`, in assay [1], the activity remaining is 118% (inactive). The remaining activity in assay [2] was 105% (inactive).

As to `CCO/C([O-])=N/c1c[n+](N2CCOCC2)no1`, the activity remaining in assay [1] is 99.6% (inactive). Moreover, the remaining activity in assay [2] is 128% (inactive).

As for `O=C(CCCN1CC=C(n2c(=O)[nH]c3ccccc32)CC1)c1ccc(F)cc1`, the activity remaining in assay [1] is 111% (inactive). Besides, in assay [2], the remaining activity was 98.7% (inactive).

`NCCCNCCSP(=O)(O)O`: the activity remaining in assay [1] is 113% (inactive). Further, the remaining activity in assay [2] is 108% (inactive).

In the case of `CN1CCC(=C2c3ccccc3CC(=O)c3sccc32)CC1`, the activity remaining in assay [1] is 100% (inactive). In addition, the remaining activity in assay [2] was 112% (inactive).

For the molecule `NC1(C(=O)O)CC1`, in assay [1], the activity remaining is 94.3% (inactive). The remaining activity in assay [2] was 88.1% (inactive).

On to `NCCCCC(=O)O`, for which the activity remaining in assay [1] was 107% (inactive). In assay [2], the remaining activity was 104% (inactive).

As to `CC(C(=O)O)c1cccc(C(=O)c2ccccc2)c1` (configuration not stated), the activity remaining in assay [1] is 106% (inactive). For the same molecule, the remaining activity in assay [2] is 120% (inactive).

For `CN[C@H](CC(=O)O)C(=O)O`, the activity remaining in assay [1] is 118% (inactive). Further, in assay [2], the remaining activity is 118% (inactive).

Take `CC(C)OC(=O)C(C)(C)Oc1ccc(C(=O)c2ccc(Cl)cc2)cc1`: in assay [1], the activity remaining was 94.1% (inactive). For the same molecule, in assay [2], the remaining activity was 108% (inactive).

Take `OCCN1CCN(CCCN2c3ccccc3Sc3ccc(Cl)cc32)CC1`: in assay [1], the activity remaining is 121% (inactive). In addition, the remaining activity in assay [2] was 112% (inactive).

As for `COc1cc(Cc2cnc(N)nc2N)cc(OC)c1OC`, in assay [1], the activity remaining is 93.2% (inactive). Moreover, the remaining activity in assay [2] is 76.5% (inactive).

As for `CC1COc2c(N3CCN(C)CC3)c(F)cc3c(=O)c(C(=O)O)cn1c23` (configuration not stated), in assay [1], the activity remaining is 92.3% (inactive). In addition, the remaining activity in assay [2] is 118% (inactive).

Take `CC(=O)OC(C)C[N+](C)(C)C` (configuration not stated): the activity remaining in assay [1] was 80.8% (inactive). Moreover, in assay [2], the remaining activity is 119% (inactive).

Consider `CCCC(C(=O)OCCN(CC)CC)(c1ccccc1)c1ccccc1`, for which the activity remaining in assay [1] is 105% (inactive). Further, the remaining activity in assay [2] is 118% (inactive).

On to `C=C[C@H]1CN2CC[C@H]1C[C@@H]2[C@@H](O)c1ccnc2ccc(OC)cc12`, for which, in assay [1], the activity remaining was 98.9% (inactive). Besides, the remaining activity in assay [2] is 115% (inactive).

For the molecule `OC(CCN1CCCCC1)(c1ccccc1)C1CCCCC1` (configuration not stated), the activity remaining in assay [1] was 97.3% (inactive). The remaining activity in assay [2] was 104% (inactive).

As to `CCCCOc1cc(CC2CNC(=O)N2)ccc1OC` (configuration not stated), the activity remaining in assay [1] is 115% (inactive). Also, in assay [2], the remaining activity was 110% (inactive).

In the case of `NC(=O)c1ncn([C@@H]2O[C@H](CO)[C@@H](O)[C@H]2O)n1`, the activity remaining in assay [1] was 120% (inactive). In assay [2], the remaining activity was 96.8% (inactive).

For the molecule `CNC[C@H](O)c1cccc(O)c1`, the activity remaining in assay [1] was 103% (inactive). Further, the remaining activity in assay [2] is 112% (inactive).

For the molecule `CC/C(=C(\c1ccccc1)c1ccc(OCCN(C)C)cc1)c1ccccc1`, the activity remaining in assay [1] was 118% (inactive). In addition, the remaining activity in assay [2] was 107% (inactive).

`O=C(O)c1ccccc1Nc1ccccc1`: the activity remaining in assay [1] is 106% (inactive). The remaining activity in assay [2] was 108% (inactive).

Regarding `O=c1c(O)c(-c2ccc(O)cc2O)oc2cc(O)cc(O)c12`, the activity remaining in assay [1] is 96.8% (inactive). In assay [2], the remaining activity was 122% (inactive).

With `Cc1cc(C(C)(C)C)cc(C)c1CC1=NCCN1`, the activity remaining in assay [1] was 126% (inactive). Moreover, the remaining activity in assay [2] was 115% (inactive).

With `CC(=O)OCC1=C(C(=O)O)N2C(=O)[C@@H](NC(=O)CSc3ccncc3)[C@H]2SC1`, the activity remaining in assay [1] is 109% (inactive). Besides, in assay [2], the remaining activity was 113% (inactive).

`CCCOc1ccccc1-c1nc2n[nH]nc2c(=O)[nH]1`: the activity remaining in assay [1] is 97.7% (inactive). The remaining activity in assay [2] was 125% (inactive).

Turning to `CN/C(=C\[N+](=O)[O-])NCCSCc1ccc(CN(C)C)o1`, the activity remaining in assay [1] is 91.1% (inactive). Besides, the remaining activity in assay [2] is 101% (inactive).

On to `CCN(CC)CCNC(=O)c1ccc(NC(C)=O)cc1`, for which the activity remaining in assay [1] is 92.5% (inactive). Besides, the remaining activity in assay [2] was 109% (inactive).

For `CC(C)(Oc1ccc(C2CC2(Cl)Cl)cc1)C(=O)O` (configuration not stated), the activity remaining in assay [1] is 116% (inactive). Moreover, the remaining activity in assay [2] is 114% (inactive).

As to `CNCCC(Oc1ccc(C(F)(F)F)cc1)c1ccccc1` (configuration not stated), the activity remaining in assay [1] was 96.1% (inactive). Besides, the remaining activity in assay [2] is 96.6% (inactive).

Take `CCN(CC)CCNC(=O)c1cc(S(C)(=O)=O)ccc1OC`: the activity remaining in assay [1] is 120% (inactive). Also, the remaining activity in assay [2] was 104% (inactive).

In the case of `NC(=O)CC[C@H](N)C(=O)O`, in assay [1], the activity remaining was 109% (inactive). Further, the remaining activity in assay [2] is 110% (inactive).

As to `CNCCC=C1c2ccccc2CCc2ccccc21`, the activity remaining in assay [1] is 122% (inactive). Besides, in assay [2], the remaining activity is 113% (inactive).

`Nc1ccc(S(=O)(=O)Nc2ccnn2-c2ccccc2)cc1`: the activity remaining in assay [1] is 117% (inactive). For the same molecule, the remaining activity in assay [2] is 99.3% (inactive).

For the molecule `NCCCCCC(=O)O`, the activity remaining in assay [1] is 113% (inactive). Besides, in assay [2], the remaining activity was 113% (inactive).

Take `CN(C)C(=O)C(CCN1CCC(O)(c2ccc(Cl)cc2)CC1)(c1ccccc1)c1ccccc1`: the activity remaining in assay [1] was 113% (inactive). Besides, the remaining activity in assay [2] is 114% (inactive).

Regarding `CCn1cc(C(=O)O)c(=O)c2ccc(C)nc21`, the period change in assay [3] is -0.11 h (inactive). In addition, the inhibition in assay [4] was -5% (inactive). In addition, the fluorescence ratio (interference) in assay [5] is 1 (inactive). Besides, the activity remaining in assay [1] was 117% (inactive). Besides, the remaining activity in assay [2] was 122% (inactive). In addition, the z-score was -0.303 (inactive) and 0.479 (inactive) in assay [6] (MELAS cybrid survival, CellTiter-Glo 48 h, stronger effect = higher value); 0.386 and -0.565 in assay [6] (Rieske KO mouse fibroblast survival, CellTiter-Glo 72 h); 0.725 (inactive) and 0.425 (inactive) in assay [7].
